Experimental data: paper PMC12136788
Residue numbers refer to the chain shown, from its start. Over roughly 5,800 sequences, “enrichment r” has its median near 0.68; the highest 2% begin near 11. The sample holds the highest values, similar sequences and a random draw of the others, so the mix is not that of the screen.

B1: chr10:95311796:95311897:-|3pUTR|ENSG00000095637|unk|FALSE|unique (ssRNA)
RNA: GGGAGUUCUACAGUCCGACGAUCCAGACAUAGAUUUUUCUGUUCAUUUAUUUUUCUUCAUUGCAGUGGAUUGAUUUGAUAAAUAGAUGUGUUGAAUUACUACAUUUGCUGUACAUAUUAUUUAAUAAACUUUAUUCAGAAUUGCAACAGAGGAUUGAGCAUCA
B2: chr9:72354534:72354635:-|3pUTR|ENSG00000107372|msi1|FALSE|unique (ssRNA)
RNA: GGGAGUUCUACAGUCCGACGAUCGUCCUAGUUUUUACUUUUAUUCUUAAAGCAUUCAGUUUUGCUUUCAAUUUUAUGUACCUUAGUUCUGAGUUAGACCUGCAGAUGUGUACAGAUAGUUCAUAUUUAUGUAUUGCACAUAAUCAACAGAGGAUUGAGCAUCA
B3: chr4:138167974:138168075:-|3pUTR|ENSG00000151012|msi1|FALSE|unique (ssRNA)
RNA: GGGAGUUCUACAGUCCGACGAUCCACAAAAUCUGCAUUGUCCAUGUGAGUAAAGUAAAAUAAUUCCUGUUAUUUUUUUCUGUUAGAAAUAAGUAUGGAGGAUAUGUUUUUAAAAAUUUAUGAGUUAAUUGAAAUAUCCAUAUACAACAGAGGAUUGAGCAUCA
B4: chr21:34788506:34788607:-|3pUTR|ENSG00000159216|msi1|FALSE|unique (ssRNA)
RNA: GGGAGUUCUACAGUCCGACGAUCUUGUUAAUGCCUAUAACUUUUUUUCAAUUUUUUUGUGUGUGUUUCUAAGGACUUUUUCUUAGGUUUGCUAAAUACUGUAGGGAAAAAAAUGCUUCUUUCUACUUUGUUUAUUUUAGACUUCAACAGAGGAUUGAGCAUCA
B5: chr9:123379744:123379845:-|3pUTR|ENSG00000119522|msi1|total|mutant (ssRNA)
RNA: GGGAGUUCUACAGUCCGACGAUCGUGUUUCAGCACCGAUUCCAGUUUCGCACCCUGGGCAGACCCCCAGGCCCCAUCCGGGACCGGGCAGAGGAGGUGCUGGCGGCCCCAGGGAAGGAGGGUGUGUACCCCAAGGCCCCCUGGCAACAGAGGAUUGAGCAUCA
B6: chr3:98797553:98797658:-|3pUTR|ENSG00000057019|msi1|total|mutant (ssRNA)
RNA: GGGAGUUCUACAGUCCGACGAUCAUUUCAUUCAUUGAAGAAUCAAUACAUAUUUUGUUUCAAAAUGUUUGAAACAAAAGACACCGAUGGCCGACUUUUAUUAAAACAUAUAUGGAUGUGGAAAGCACAUAUAUUAAUGCAGUCCAACAGAGGAUUGAGCAUCA
B7: chr15:52550718:52550819:-|3pUTR|ENSG00000128989|msi1|FALSE|unique (ssRNA)
RNA: GGGAGUUCUACAGUCCGACGAUCUUUAUAUAAACUUUUUAAAUGUAGAAACUUUUUACUUCCACACUCAGUUUUGGAGACCCUAGAAUAAAAGGCUUCAAUACUCUGCAUUCCAUGCCCUCUGCCACCUGCUUUUUUUUCCCCCAACAGAGGAUUGAGCAUCA
B8: chrX:100674576:100674677:+|3pUTR|ENSG00000102359|msi1|FALSE|bound_elsewhere (ssRNA)
RNA: GGGAGUUCUACAGUCCGACGAUCUUGCAAUCCACACCAAAUCAAUCUUUGAAAACAUUCCUCCAUUCGGUUCAUACAUACAGUAGAAACCACUGUGGCUGCCCUUAAUCCAGUGUGCUUAUAGGAAAUCAGUUAGCAGCUGACCAACAGAGGAUUGAGCAUCA
B9: chr7:7607225:7607326:+|3pUTR|ENSG00000164654|msi1|total|mutant (ssRNA)
RNA: GGGAGUUCUACAGUCCGACGAUCUUUGAGUGAUUUUGAUAUGCUUCACAGAGACAAAUGCUGCCAAAAUAAACAUCGAAGUACCGACAUGAGUUCUGUUCAGCAGGUUGAAAAGUCUGAUUCCGAAAAACUUUCUAAGUUUUGCAACAGAGGAUUGAGCAUCA
B10: chr3:129431351:129431457:-|3pUTR|ENSG00000129071|unk|FALSE|unique (ssRNA)
RNA: GGGAGUUCUACAGUCCGACGAUCACUUCAAAAAAGCUUAAUUAAGUACAACCAACCACCUUUCCAGCCAUAGAGAUUUUAAUUAGCCCAACUAGAAGCCUAGUGUGUGUGCUUUCUUAAUGUGUGUGCCAAUGGUGGAUCUUUCAACAGAGGAUUGAGCAUCA
B11: chr14:44928120:44928223:-|3pUTR|ENSG00000179454|unk|total|mutant (ssRNA)
RNA: GGGAGUUCUACAGUCCGACGAUCCCGUACAGCAGGCCUCCCAGUGCUGAUGUAAAUAUUUGAGCAGUGUUCCGUACCAUUCUCCGUGCAUAUUAAUUUUUUUAUAUAUCCUUAUAAUUUCCGUUUUUUAAGAUCUUUGCUUUUCAACAGAGGAUUGAGCAUCA
B12: chr14:44928120:44928223:-|3pUTR|ENSG00000179454|unk|FALSE|unique (ssRNA)
RNA: B11 RNA with C24U, C25A, C71U, C72A, C83U, C84A, C120U, C121A
B13: chr5:154817497:154817598:+|3pUTR|ENSG00000155506|msi1_unk|FALSE|overlapping (ssRNA)
RNA: GGGAGUUCUACAGUCCGACGAUCUUAUUGAGAGUAUCUGCUUUCCAGGCUGAAGUGAUUCAUUCAUUAUUCUAGUCCUGCUUUAGUCCUUUGUAAUUUGUGGUAAUUAUGCUUUUCUUUUUAAUACAAAAAAAUGUAUAAAAACAACAGAGGAUUGAGCAUCA
B14: chr12:54238554:54238587:-|3pUTR|ENSG00000094916|msi1_unk|FALSE|overlapping (ssRNA)
RNA: GGGAGUUCUACAGUCCGACGAUCGGGAGCACCCAUUUUAAACCUGGAGAGAACCAUGAUGUUUUCUUCUUCAAAUAACAAUCUAGUUUUUUUUCCCCCAGUACUAAAAUUGUAUUGUCUUUCAGACAAUAUAAUUUUUAUUUACAACAGAGGAUUGAGCAUCA
B15: chr10:73916565:73916770:+|3pUTR|ENSG00000122861|msi1|total|mutant (ssRNA)
RNA: GGGAGUUCUACAGUCCGACGAUCCUGGUUGUCAUUUUUGCAGCCGAGUCAUCUCCAUCAGCUGUAAGAAGAGACUGGGAAGACCGGCUCUGCACAGAUGGAUUUGCCUGUGCCACCCACCAGGGCGAACGACAACCGCUUUACCAACAGAGGAUUGAGCAUCA
B16: chr10:72012227:72012328:+|3pUTR|ENSG00000122863|msi1|total|mutant (ssRNA)
RNA: GGGAGUUCUACAGUCCGACGAUCCAAUGGAAGGAGCUUCAGCAGGAGGUCCUUCCCAGAAGGUUGAUUCUUGGCCUGGGUGGCCGAGGAGAUAUCCUGACCCUAAAGUCUUCCAGCCCCGGGUCAUCCUCUCCUAUACCCGGGCAACAGAGGAUUGAGCAUCA
B17: chr1:18907414:18907603:-|3pUTR|ENSG00000169991|msi1|total|mutant (ssRNA)
RNA: GGGAGUUCUACAGUCCGACGAUCCCUUGAUUUCCCUGAUAACUUGAUGUUCUUCCCUCCCUCGCCAGCCAACAACCGAGGCUCCGAGAUCUGUAAUUUCUCUGUGAGAAAGUCUGAAGGGGCCAGGCCUGGUCUCUGCUCCCUCAACAGAGGAUUGAGCAUCA
B18: chr1:42176760:42176861:-|3pUTR|ENSG00000198815|msi1|total|mutant (ssRNA)
RNA: GGGAGUUCUACAGUCCGACGAUCGUCGCUCAGAUGUCCUUUGAAGUGGGAGGGAAUCAAUCCGGGGAUAAUUUCAAAUGGAACCGAGUAUUUUGAUAUUGUUCAUUCAGAGGGUGAUGUGUACAUAUCUAUAUUGUAUAUAUGCAACAGAGGAUUGAGCAUCA

Each binder was assayed against T1, UNK ZnF1-6 (called full-length) (human, UniProt Q9C0B0 30-357) (assay: nsRBNS (natural sequence RNA bind-n-seq); RBNS binding buffer (assumed for nsRBNS): 25 mM Tris pH 7.5, 150 mM KCl, 3 mM MgCl2, 0.01% Triton X-100, 500 ug/ml BSA, 20 U/ml SUPERase-In, 4 C; UNK is unkempt and MSI1 is Musashi-1; names of the RNAs are library labels; protein concentration not given here; high values mean tight binding).
T1 sequence: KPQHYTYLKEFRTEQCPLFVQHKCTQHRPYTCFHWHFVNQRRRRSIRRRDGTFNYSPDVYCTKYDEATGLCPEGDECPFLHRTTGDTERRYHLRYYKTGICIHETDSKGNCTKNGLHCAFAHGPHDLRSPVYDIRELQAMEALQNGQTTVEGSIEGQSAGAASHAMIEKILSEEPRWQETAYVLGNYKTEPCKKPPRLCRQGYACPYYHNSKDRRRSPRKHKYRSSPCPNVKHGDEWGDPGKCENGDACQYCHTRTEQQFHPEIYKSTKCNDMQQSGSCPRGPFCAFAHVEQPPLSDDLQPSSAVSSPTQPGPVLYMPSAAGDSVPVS

Row | Binder | binding signal [enrichment R]
1 | B1 | 2.42
2 | B2 | 37.4
3 | B3 | 1.08
4 | B4 | 2.15
5 | B5 | 0.59
6 | B6 | 0.53
7 | B7 | 3.77
8 | B8 | 0.532
9 | B9 | 0.348
10 | B10 | 5.99
11 | B11 | 7.31
12 | B12 | 213
13 | B13 | 1.93
14 | B14 | 9
15 | B15 | 0.561
16 | B16 | 0.492
17 | B17 | 0.733
18 | B18 | 1.09
